Of roughly 8,800 targets only a part is listed; those with a hit were picked by preference. About 0.5% of all pairs of compound and target were hits. Unmarked numbers belong to inactive results.
Experiments:
Assay in all cases: log2 fold change, soluble protein after heating vs DMSO (PISA); higher = thermal stabilisation; K562 lysate, 10 uM; active = over 0.2 and 3.5 SD of the protein, either way, in both replicates (recomputed)
vemurafenib = compound: CCCS(=O)(=O)Nc1ccc(F)c(C(=O)c2c[nH]c3ncc(-c4ccc(Cl)cc4)cc23)c1F [vemurafenib]
Procedure, shortened: (§1)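 Quantification was by TMTpro 16plex LC-MS/MS with equalised channel sums, applied to the supernatant after 21,000xg for 90 min. Samples were crude K562 extract at 1 mg/mL protein in PBS pH 7.4 with 1 mM MgCl2, treated with 10 μM compound for 30 min, heated for 3 min across 48°C-58°C, pooled and brought to 0.5% NP-40 at 4°C. Values are log-two fold changes in thermal stability relative to solvent controls, from duplicates.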

[1] = compound: CCCS(=O)(=O)Nc1ccc(F)c(C(=O)c2c[nH]c3ncc(Cl)cc23)c1F
Procedure, shortened: as §1

barasertib = compound: CCN(CCCOc1ccc2c(Nc3cc(CC(=O)Nc4cccc(F)c4)[nH]n3)ncnc2c1)CCOP(=O)(O)O [barasertib]
Procedure, shortened: as §1

[2] = compound: CC[C@@H]1C(=O)N(C)c2cnc(Nc3ccc(C(=O)NC4CCN(C)CC4)cc3OC)nc2N1C1CCCC1
Procedure, shortened: as §1

volasertib = compound: CC[C@@H]1C(=O)N(C)c2cnc(Nc3ccc(C(=O)N[C@H]4CC[C@H](N5CCN(CC6CC6)CC5)CC4)cc3OC)nc2N1C(C)C [volasertib]
Procedure, shortened: as §1

[3] = compound: CCn1c(C(=O)N(C2CC2)C2CC2)cc2c3c(ncn3C)c(Nc3cc(C)n(C)n3)nc21
Procedure, shortened: as §1

[4] = compound: CCn1cc(-c2ccnc3[nH]c(-c4cccc(CN(C)C)c4)cc23)c(-c2ccc(NC(=O)N(C)C)cc2)n1
Procedure, shortened: as §1

[5] = compound: CN1CCC(CNc2ccc3ncc(-c4cccc(OC(F)(F)F)c4)n3n2)CC1
Procedure, shortened: as §1

saracatinib = compound: CN1CCN(CCOc2cc(OC3CCOCC3)c3c(Nc4c(Cl)ccc5c4OCO5)ncnc3c2)CC1 [saracatinib]
Procedure, shortened: as §1

sotrastaurin = compound: CN1CCN(c2nc(C3=C(c4c[nH]c5ccccc45)C(=O)NC3=O)c3ccccc3n2)CC1 [sotrastaurin]
Procedure, shortened: as §1

UniProt P42331, sequence (P42331 whole entry, looked up): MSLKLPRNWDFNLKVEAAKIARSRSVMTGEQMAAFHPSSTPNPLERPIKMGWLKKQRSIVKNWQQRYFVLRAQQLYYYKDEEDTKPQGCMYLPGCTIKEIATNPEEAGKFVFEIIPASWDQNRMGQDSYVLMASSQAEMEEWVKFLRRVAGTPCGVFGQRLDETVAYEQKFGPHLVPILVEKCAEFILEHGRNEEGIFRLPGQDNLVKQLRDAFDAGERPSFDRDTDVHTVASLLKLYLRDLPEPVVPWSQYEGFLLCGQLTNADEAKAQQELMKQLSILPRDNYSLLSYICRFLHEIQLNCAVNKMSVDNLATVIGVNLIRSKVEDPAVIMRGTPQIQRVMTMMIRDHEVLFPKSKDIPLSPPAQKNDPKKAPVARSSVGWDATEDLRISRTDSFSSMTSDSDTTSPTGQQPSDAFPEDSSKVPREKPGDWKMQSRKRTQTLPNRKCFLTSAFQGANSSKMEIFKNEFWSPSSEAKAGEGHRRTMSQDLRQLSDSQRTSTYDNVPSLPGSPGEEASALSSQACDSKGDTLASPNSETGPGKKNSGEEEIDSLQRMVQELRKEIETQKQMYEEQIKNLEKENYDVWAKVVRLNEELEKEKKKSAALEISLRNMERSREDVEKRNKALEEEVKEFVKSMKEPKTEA
UniProt Q96NW4, sequence (Q96NW4 whole entry, looked up): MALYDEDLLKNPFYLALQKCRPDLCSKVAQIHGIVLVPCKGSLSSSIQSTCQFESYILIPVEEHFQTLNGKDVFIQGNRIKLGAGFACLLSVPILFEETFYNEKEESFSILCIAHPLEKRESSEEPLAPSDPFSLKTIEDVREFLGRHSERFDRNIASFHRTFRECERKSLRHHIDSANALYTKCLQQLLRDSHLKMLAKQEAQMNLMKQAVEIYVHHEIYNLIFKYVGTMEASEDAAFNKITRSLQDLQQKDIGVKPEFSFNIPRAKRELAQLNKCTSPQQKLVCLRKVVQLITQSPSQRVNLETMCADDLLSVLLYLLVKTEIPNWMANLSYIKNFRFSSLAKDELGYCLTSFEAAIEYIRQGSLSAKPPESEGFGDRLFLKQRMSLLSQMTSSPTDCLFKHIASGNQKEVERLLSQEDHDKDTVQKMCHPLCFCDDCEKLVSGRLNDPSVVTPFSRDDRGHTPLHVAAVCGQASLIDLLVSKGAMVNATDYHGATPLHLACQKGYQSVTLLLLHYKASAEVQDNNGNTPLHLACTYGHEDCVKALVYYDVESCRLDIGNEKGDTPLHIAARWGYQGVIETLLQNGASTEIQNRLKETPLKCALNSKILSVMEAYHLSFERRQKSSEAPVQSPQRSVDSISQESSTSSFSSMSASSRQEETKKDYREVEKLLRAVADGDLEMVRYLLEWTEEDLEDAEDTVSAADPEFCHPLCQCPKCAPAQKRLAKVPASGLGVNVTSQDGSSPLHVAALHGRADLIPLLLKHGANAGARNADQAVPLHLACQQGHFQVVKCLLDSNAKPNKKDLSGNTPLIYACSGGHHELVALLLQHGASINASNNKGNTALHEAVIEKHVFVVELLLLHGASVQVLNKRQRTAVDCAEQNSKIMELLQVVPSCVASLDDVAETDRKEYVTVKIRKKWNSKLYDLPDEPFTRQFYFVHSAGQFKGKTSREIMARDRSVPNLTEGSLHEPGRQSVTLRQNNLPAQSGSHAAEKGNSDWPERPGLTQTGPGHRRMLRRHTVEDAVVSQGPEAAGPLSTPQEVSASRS
UniProt P39687, sequence (P39687 whole entry, looked up): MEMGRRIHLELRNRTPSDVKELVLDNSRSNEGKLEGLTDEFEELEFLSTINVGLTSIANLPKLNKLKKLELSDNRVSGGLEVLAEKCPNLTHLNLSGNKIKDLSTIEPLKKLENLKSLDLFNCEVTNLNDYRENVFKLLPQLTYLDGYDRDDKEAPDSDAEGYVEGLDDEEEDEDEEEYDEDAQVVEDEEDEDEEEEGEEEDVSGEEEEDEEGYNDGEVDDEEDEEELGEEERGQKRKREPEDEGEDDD
UniProt Q9BR61, sequence (Q9BR61 whole entry, looked up): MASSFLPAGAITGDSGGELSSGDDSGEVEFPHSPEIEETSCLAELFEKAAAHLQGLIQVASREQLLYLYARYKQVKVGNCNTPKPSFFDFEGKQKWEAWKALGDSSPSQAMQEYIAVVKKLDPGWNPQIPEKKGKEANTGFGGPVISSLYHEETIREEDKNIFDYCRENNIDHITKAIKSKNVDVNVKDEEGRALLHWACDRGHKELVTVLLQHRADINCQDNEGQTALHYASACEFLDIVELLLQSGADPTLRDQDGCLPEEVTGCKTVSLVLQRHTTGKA
UniProt Q9UNA0, sequence (Q9UNA0 whole entry, looked up): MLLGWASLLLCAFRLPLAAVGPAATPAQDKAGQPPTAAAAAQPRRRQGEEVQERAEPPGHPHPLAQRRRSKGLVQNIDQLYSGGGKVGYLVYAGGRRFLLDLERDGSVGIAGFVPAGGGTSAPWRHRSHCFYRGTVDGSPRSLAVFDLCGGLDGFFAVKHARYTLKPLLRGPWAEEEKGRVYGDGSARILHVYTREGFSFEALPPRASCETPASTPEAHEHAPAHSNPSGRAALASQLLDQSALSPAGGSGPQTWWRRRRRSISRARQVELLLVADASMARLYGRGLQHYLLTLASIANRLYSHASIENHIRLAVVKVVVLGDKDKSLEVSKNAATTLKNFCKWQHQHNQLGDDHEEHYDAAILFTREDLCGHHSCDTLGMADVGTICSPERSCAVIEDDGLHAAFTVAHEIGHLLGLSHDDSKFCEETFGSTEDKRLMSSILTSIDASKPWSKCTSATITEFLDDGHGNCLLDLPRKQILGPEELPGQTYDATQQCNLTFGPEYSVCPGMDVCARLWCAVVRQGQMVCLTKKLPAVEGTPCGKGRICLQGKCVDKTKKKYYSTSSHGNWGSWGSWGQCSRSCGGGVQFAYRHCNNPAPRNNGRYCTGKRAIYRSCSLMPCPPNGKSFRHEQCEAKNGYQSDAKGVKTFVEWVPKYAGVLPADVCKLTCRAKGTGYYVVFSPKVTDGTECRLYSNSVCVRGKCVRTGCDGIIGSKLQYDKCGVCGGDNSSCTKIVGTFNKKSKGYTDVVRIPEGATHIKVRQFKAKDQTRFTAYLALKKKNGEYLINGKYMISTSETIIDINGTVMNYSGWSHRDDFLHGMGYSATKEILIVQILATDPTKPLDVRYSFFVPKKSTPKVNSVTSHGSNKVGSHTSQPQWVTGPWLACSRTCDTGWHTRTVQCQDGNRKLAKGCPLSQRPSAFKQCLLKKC
UniProt P09110, sequence (P09110 whole entry, looked up): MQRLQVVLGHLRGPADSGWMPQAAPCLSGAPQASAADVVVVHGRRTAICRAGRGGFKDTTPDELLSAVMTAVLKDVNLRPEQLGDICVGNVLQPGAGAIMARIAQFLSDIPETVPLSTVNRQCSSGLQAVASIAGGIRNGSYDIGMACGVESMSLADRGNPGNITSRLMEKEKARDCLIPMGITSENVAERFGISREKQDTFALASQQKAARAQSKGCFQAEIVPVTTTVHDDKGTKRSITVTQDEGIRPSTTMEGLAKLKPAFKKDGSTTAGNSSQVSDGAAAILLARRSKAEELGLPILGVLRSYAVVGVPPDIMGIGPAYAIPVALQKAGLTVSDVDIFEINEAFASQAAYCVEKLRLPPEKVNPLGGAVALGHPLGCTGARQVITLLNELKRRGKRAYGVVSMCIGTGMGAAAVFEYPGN
UniProt Q9UG63, sequence (Q9UG63 whole entry, looked up): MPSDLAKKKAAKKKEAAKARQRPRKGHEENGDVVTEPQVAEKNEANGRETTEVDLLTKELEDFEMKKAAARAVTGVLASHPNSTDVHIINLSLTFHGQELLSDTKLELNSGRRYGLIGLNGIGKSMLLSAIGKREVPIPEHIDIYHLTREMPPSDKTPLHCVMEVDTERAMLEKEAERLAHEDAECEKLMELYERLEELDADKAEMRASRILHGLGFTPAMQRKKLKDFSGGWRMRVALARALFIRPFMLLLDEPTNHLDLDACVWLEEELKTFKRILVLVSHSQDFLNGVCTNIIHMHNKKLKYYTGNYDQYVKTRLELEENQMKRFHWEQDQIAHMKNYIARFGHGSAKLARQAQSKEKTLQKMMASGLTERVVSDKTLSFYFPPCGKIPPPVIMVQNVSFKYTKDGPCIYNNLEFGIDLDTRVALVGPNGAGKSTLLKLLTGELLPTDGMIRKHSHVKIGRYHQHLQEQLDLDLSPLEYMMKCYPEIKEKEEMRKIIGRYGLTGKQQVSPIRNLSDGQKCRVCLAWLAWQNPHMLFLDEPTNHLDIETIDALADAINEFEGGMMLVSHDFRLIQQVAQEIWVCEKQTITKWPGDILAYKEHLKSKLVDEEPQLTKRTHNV
UniProt P35611, sequence (P35611 whole entry, looked up): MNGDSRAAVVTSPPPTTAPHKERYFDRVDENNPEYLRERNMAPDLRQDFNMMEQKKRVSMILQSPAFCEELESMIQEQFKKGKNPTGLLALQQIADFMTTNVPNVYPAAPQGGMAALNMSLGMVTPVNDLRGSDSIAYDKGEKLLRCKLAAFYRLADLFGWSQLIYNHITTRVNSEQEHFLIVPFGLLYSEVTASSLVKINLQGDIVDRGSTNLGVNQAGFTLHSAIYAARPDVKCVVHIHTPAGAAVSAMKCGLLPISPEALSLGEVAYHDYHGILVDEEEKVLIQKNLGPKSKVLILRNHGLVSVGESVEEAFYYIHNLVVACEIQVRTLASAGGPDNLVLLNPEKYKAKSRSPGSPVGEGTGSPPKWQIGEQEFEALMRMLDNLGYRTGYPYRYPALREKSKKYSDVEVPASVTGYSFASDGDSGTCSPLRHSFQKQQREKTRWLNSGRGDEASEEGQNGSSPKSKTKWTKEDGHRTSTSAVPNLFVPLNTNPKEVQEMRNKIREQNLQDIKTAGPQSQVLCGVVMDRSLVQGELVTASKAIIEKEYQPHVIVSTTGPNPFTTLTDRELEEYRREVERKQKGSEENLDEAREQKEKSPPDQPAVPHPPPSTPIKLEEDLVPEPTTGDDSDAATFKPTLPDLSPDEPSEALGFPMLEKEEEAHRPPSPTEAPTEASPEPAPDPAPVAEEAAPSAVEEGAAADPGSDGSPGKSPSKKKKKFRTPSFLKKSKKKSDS

Row | Target | log2 fold change (vemurafenib) | log2 fold change [1] | log2 fold change (barasertib) | log2 fold change [2] | log2 fold change (volasertib) | log2 fold change [3] | log2 fold change [4] | log2 fold change [5] | log2 fold change (saracatinib) | log2 fold change (sotrastaurin)
1 | AKR1C3 (UniProt P42330) | 0.01 | 0.023 | -0.033 | 0.091 | -0.027 | -0.05 | -0.034 | 0.059 | 0.187 | 0.044
2 | ANKRD54 (UniProt Q6NXT1) | -0.031 | 0.053 | -0.026 | 0.021 | 0.006 | -0.005 | 0.004 | 0.011 | -0.004 | 0.001
3 | AIFM2 (UniProt Q9BRQ8) | -0.19 | 0.091 | -0.029 | -0.018 | -0.004 | -0.089 | -0.057 | 0.149 | -0.062 | 0.036
4 | ALDH1A1 (UniProt P00352) | -0.027 | 0.001 | -0.014 | -0.016 | -0.005 | -0.052 | 0.051 | -0.09 | 0.272 | 0.001
5 | ACAA1 (UniProt P09110) | 0.034 | 0.033 | -0.027 | 0.006 | 0.036 | 0.001 | -0.049 | 0.039 | 0.002 | -0.004
6 | ADRM1 (UniProt Q16186) | -0.01 | 0.033 | 0.031 | -0.026 | -0.036 | 0.008 | -0.024 | -0.027 | 0 | 0.002
7 | AMPD3 isoform 4 (UniProt Q01432) | -0.021 | 0.005 | 0.017 | -0.033 | -0.026 | -0.029 | 0.1 | -0.046 | 0.043 | 0.024
8 | ABL2 (UniProt P42684) | 0.233 | 0.222 | -0.002 | 0.11 | -0.05 | 0.009 | 0.039 | -0.128 | 0.254 | -0.02
9 | ANXA5 (UniProt P08758) | -0.034 | -0.011 | 0.003 | -0.073 | -0.001 | 0.059 | 0.022 | -0.064 | -0.008 | 0.024
10 | ARMCX5 (UniProt Q6P1M9) | 0 | 0.032 | 0.007 | -0.034 | -0.012 | -0.027 | -0.099 | -0.03 | 0.043 | 
11 | ACIN1 (UniProt E7EQT4) | -0.057 | 0.026 | -0.021 | -0.011 | 0.045 | 0.048 | -0.321 | 0.127 | -0.016 | 0.047
12 | AKT1 (UniProt P31749) | 0.071 | 0.011 | -0.023 | -0.019 | -0.026 | -0.031 | -0.068 | 0.055 | 0.055 | 0.051
13 | ADAMTS5 (UniProt Q9UNA0) | 0.063 | 0.047 | 0.038 | 0.066 | 0.038 | -0.15 | -0.939 (active) | 0.292 | 0.083 | -0.045
14 | ANKRD27 (UniProt Q96NW4) | -0.016 | 0.006 | 0.043 | 0.01 | -0.075 | 0.001 | -0.042 | -0.073 | 0.054 | -0.002
15 | ADD1 isoform 4 (UniProt P35611) | 0.061 | -0.003 | -0.089 | 0.164 | 0.061 | -0.345 | -0.61 | 0.397 | 0.083 | 
16 | AIMP2 (UniProt Q13155) | -0.026 | 0.022 | 0.031 | -0.131 | -0.063 | -0.019 | -0.008 | -0.079 | 0.018 | 0.015
17 | ARHGEF1 (UniProt M0QZR4) | 0.014 | 0.004 | 0.023 | -0.025 | -0.041 | 0.014 | -0.08 | 0.013 | 0.009 | 0.018
18 | ALDH2 (UniProt P05091) | -0.083 | 0.011 | -0.012 | -0.012 | -0.017 | -0.011 | 0.007 | -0.009 | 0.012 | 0
19 | ALG8 (UniProt Q9BVK2) | -0.038 | -0.013 | 0 | -0.084 | 0.034 | 0.045 | -0.316 (active) | 0.001 | 0.005 | 0.038
20 | ACBD6 (UniProt Q9BR61) | 0.028 | 0.035 | -0.006 | -0.025 | -0.082 | 0.013 | -0.009 | 0.006 | -0.015 | 0.014
21 | ABCF2 isoform 2 (UniProt Q9UG63) | 0.017 | 0.002 | -0.014 | -0.072 | -0.045 | 0.026 | -0.008 | -0.026 | 0 | 0.036
22 | APOB (UniProt P04114) | -0.006 | 0.039 | 0.03 | -0.009 | 0.026 | -0.189 | -0.224 (active) | 0.092 | 0.029 | 0.024
23 | ALDH5A1 isoform 2 (UniProt P51649) | -0.016 | 0.011 | -0.009 | -0.024 | -0.001 | 0.031 | 0.004 | 0.008 | 0 | -0.023
24 | ANXA11 (UniProt P50995) | 0.02 | -0.013 | 0.002 | 0.024 | -0.031 | 0.044 | -0.049 | -0.01 | -0.009 | -0.017
25 | ABHD12 isoform 2 (UniProt Q8N2K0) | -0.049 | 0.077 | -0.015 | 0.034 | 0.006 | -0.055 | 0.119 | -0.111 | -0.039 | 0.018
26 | AK2 (UniProt P54819) | 0.014 | 0.062 | -0.013 | 0.029 | 0.013 | -0.009 | 0.119 | -0.008 | -0.015 | -0.038
27 | ANP32A (UniProt P39687) | -0.025 | 0.052 | -0.007 | -0.011 | 0.006 | -0.008 | -0.085 | 0.062 | -0.033 | -0.002
28 | ANKRD30B (UniProt Q9BXX2) | 0.136 | 0.024 | 0.047 | 0.012 | 0.003 | -0.055 | -0.755 (active) | 0.281 | 0.04 | 
29 | ARHGAP25 isoform 4 (UniProt P42331) | 0.021 | 0.049 | 0.081 | -0.045 | -0.029 | -0.032 | -0.012 | 0.019 | -0.034 | 0.043
30 | ASNS (UniProt P08243) | -0.002 | -0.002 | 0.025 | -0.056 | -0.047 | 0.005 | 0.031 | -0.03 | 0.022 | 0.014

From the supplement of paper PMC10849652
